The assay in a line: HEK293T cell cytotoxicity, dose response, cytotoxicity control for HIV Vif inhibitor project, cherry-picks (AID 652208).

The structures appear in SMILES notation. Results with a measured potency or affinity are listed apart. Activity calls are given as the source filed them.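 How the source made its calls: active means Loss of cell signal with fitted half-effect dose at or below twice the top valid tested dose; inconclusive means Poor fit, or flat fit from -70 to -30 percent; inactive means Half-effect above limit, rising signal, or flat within 30 percent.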

On to `Cc1ccc(NC(=O)/C=C/c2ccco2)nc1`, for which the compound was classed as inactive.
Regarding `CC(C)CC(=O)Nc1ccc(-c2nnn(CC(=O)NCc3ccco3)n2)cc1`, the call was inactive.
With `Cc1cc(NC(=O)CSc2nc3ccccc3c(=O)n2-c2ccccc2)no1` the entry was “inactive”; with `O=C(CSc1nnc(CNc2ccc(F)cc2)o1)c1ccccc1`, “inactive”; with `Cc1ccc(C(C)C)c(OCC#CCN2CCOCC2)c1`, “inactive”.
For `Nc1nonc1-c1nc2ccccc2n1CC(=O)NC1CCCC1` the value was “inactive”.
With `N#Cc1c2ccc(OCC(N)=O)cc2n2ccccc12` the entry was “inactive”; with `COC(=O)c1sc(-c2ccc(Cl)cc2)cc1NC(=O)CSCC(=O)O`, “inactive”; with `O=C1S/C(=C/c2ccc(N3CCOCC3)o2)C(=O)N1Cc1c(F)cccc1Cl`, “inactive”.
Turning to `CCC(=O)Nc1ccc(-c2cc3ccccc3oc2=O)cc1`, the outcome was inactive.
`Cc1nc(NC(=O)C(C)Oc2cccc(Cl)c2)sc1C(=O)N(C)C` (stereo not given): the compound was called inactive.
For `CCOc1ccc(C(=O)c2cc([N+](=O)[O-])ccc2N2CCOCC2)cc1` the value was “inactive”; for `Cc1ccc(C(=O)COC(=O)c2cc(=O)[nH]c3ccccc23)cc1C`, “inactive”; for `COc1cc(-c2cc(=O)c3c(O)c(OC)c(OC)cc3o2)cc(OC)c1O`, “inactive”.
For `CN1CCN(C(=S)c2ccc(OCC(=O)Nc3cccc(C(F)(F)F)c3)cc2)CC1` the value was “inactive”.
For `Oc1ccc(-c2nc(-c3ccc(O)c(O)c3)cs2)cc1` the value was “inactive”; for `COc1ccccc1C(C)NC(=O)Cc1ccsc1` (stereo not given), “inactive”; for `COc1cccc(N2CCN(C(=O)c3ccc(CS(=O)c4ccc(C)cc4)o3)CC2)c1` (stereo not given), “inactive”.
On to `Cc1ccc(C(=O)NC(CCc2ccccc2)C(=O)O)cc1` (stereo not given), for which the result was inactive.
With `O=c1[nH]c(=O)n(Cc2ccco2)c2c1C(C(F)(F)F)(C(F)(F)F)N=C(c1ccco1)N2` the entry was “inactive”.
With `COc1cc(-c2cnc3c(NC=O)cc(-c4cccc(NC(C)=O)c4)cn23)cc(OC)c1OC` the entry was “inactive”; with `Cc1cc(/C=C2\C(=N)N3C(SCc4ccccc4)=NSC3=NC2=O)c(C)n1Cc1ccccc1`, “inactive”.
For `S=C(Nc1ccccc1)N1CCn2c(nc3ccccc32)C1` the value was “inactive”; for `N#Cc1c(-c2ccccc2)cc(C2CC2)nc1SCC(=O)c1cccs1`, “inactive”.
Regarding `CCN1CCN(c2cc(=O)n(-c3cc(Cl)ccc3C)c(=O)[nH]2)CC1`, the result was inactive.

The record behind these values is PubChem BioAssay AID652208 (Broad Institute, 2013).
